Results taken from PubChem BioAssay AID1347414 (National Center for Advancing Translational Sciences (NCATS), 2020).
Inconclusive results are not listed. A call without a number means that no potency is given here. Active and inactive are the calls of the source. Calls follow the shape of the dose curve; as a rule, active = well fitted inhibition curve with a large enough effect; inconclusive = small, poorly fitted or top-dose-only effect; inactive = no such curve, though single readings can be large or run the other way.

test: qHTS to identify inhibitors of the type 1 interferon - major histocompatibility complex class I in skeletal muscle: Secondary screen by immunofluorescence; conditions: C25cl48 myoblasts, IFN-b induced HLA-ABC immunofluorescence, 24 h, Viability; series mostly up to 49.8 µM; also: nearly all actives have a fitted effect of over 70% in size
Description: Assay Submitter (PI): Travis B. Kinder Ph.D. & James Inglese Ph.D. Assay Development and Screening Technology Laboratory (ADST) National Center for Advancing Translational Sciences (NCATS), Rockville, MD National Institute of Health (NIH), Bethesda, Maryland Idiopathic inflammatory myopathies, collectively referred to as myositis, are a group of rare autoimmune diseases characterized by skeletal muscle inflammation, weakness, and usually accompanied by systemic pathologies of the skin, lungs, or vasculature. Current immunosuppressive therapies and glucocorticoids are often not curative and are accompanied by harsh side effects, especially in children with juvenile myositis. We initiated a drug repurposing and development program to identify more targeted, less toxic therapeutics to treat myositis. Although its cause is not known, muscle from a subset of patients have an abundance of the inflammatory type 1 interferon (IFN) and a down-stream product major histocompatibility complex class I (MHC class I), which are both thought to contribute to damage and weakness. We conducted quantitative high throughput screening (qHTS) on 6,576 compounds (4,679 unique) through a series of cell-based assays to identify those that inhibit the IFN-stimulated expression of MHC class I in muscle precursor cells (myoblasts). The compound identification and evaluation strategy utilized a primary screen with reporter-tagged MHC class I in genome-engineered myoblasts, ATP content counter screen for viability, HLA-ABC immunofluorescence secondary screen, and HLA-B RT-qPCR tertiary screen. To verify activity of compounds identified by qHTS in HLA-B HiBit reporter cells, compounds were assayed by high throughput HLA-ABC immunofluorescence. Briefly, 216 compounds identified from primary and counter screening as inhibitory with minimal cytotoxicity were dispensed into black/clear bottom […] using acoustic dispensing in an 11-point, 1:3 titration with a high final concentration of 50 uM. Normal immortalized human myoblasts C25cl48 were added to the plates with 4.0 ng/ml human IFN-beta for 24 hours, fixed, stained by immunofluorescence for HLA-ABC protein, nuclei, and cell body, and analyzed by laser scanning cytometry as described by Auld et al., 2006. References: Auld DS, Johnson RL, Zhang Y, Veith H, Jadhav A, Yasgar A, Simeonov A, Zheng W, Martinez ED, Westwick JK, Austin CP, Inglese J. 2006. Fluorescent protein-based cellular assays analyzed by laser-scanning microplate cytometry in 1536-well plate format. Methods Enzymol 414:566-89. doi:10.1016/S0076-6879(06)14029-X
PROTOCOL TABLE (as described by Inglese et al., 2007) SEQUENCE No. (e.g., 1, 2, 3, etc.); […] (e.g., Cells, Incubation, Reagent, etc.); VALUE; DESCRIPTION 0; Compounds; 25 nl; Follow-up compounds dispensed at 25 nl/well with Labcyte Echo 655 acoustic dispenser in triplicate Aurora ChemLib 1536K black/clear bottom, low base, TC 1536-well plates (00019324). Also dispensed 25 nl/well DMSO control, ruxolitinib IFN-b inhibitor control titration, and digitonin cytotoxic control 1a; Cells; 5 uL; Multidrop Combi (Thermo Scientific) to seed 125 cells/well into eight plates in 5 ul/well of iHSKM growth medium (GM) without dexamethasone into columns 1+2. Add metal lids with gas-exchange holes 1b; Cells; 5 uL; Multidrop Combi (Thermo Scientific) to seed 125 cells/well into eight plates in 5 ul/well of iHSKM GM without dexamethasone + 4 ng/ml IFN-b into columns 3 - 48. […]
Potency is read from the fitted curve at half-maximal effect.

Structure (SMILES) | Potency
Cc1[nH]ncc1-c1cc2nc([C@@H]3CC4CCN3CC4)[nH]c(=O)c2s1 | inactive
Cc1sc2c(c1C)C(c1ccc(Cl)cc1)=N[C@@H](CC(N)=O)c1nnc(C)n1-2 | inactive
CN(C)c1cc2c(cc1Sc1nc3c(N)nccc3n1CCNCC(C)(C)C)OCO2 | inactive
O=C1/C(=C\c2ccccc2)C[C@@]2(O)[C@H]3Cc4ccc(O)c5c4[C@@]2(CCN3CC2CC2)[C@H]1O5 | 10.2 µM (active)
CC(C)(C)c1cc(C=C(C#N)C#N)cc(C(C)(C)C)c1O | inactive
CC1(C)CC[C@]2(NC(=O)C(C)(F)F)CC[C@]3(C)[C@H](C(=O)C=C4[C@@]5(C)C=C(C#N)C(=O)C(C)(C)[C@@H]5CC[C@]43C)[C@@H]2C1 | 4.08 µM (active)
Cc1sc2c(c1C)C(c1ccc(Cl)cc1)=N[C@@H](CC(=O)Nc1ccc(O)cc1)c1nnc(C)n1-2 | inactive
C/C1=C/C[C@@H](/C(C)=C/c2csc(C)n2)OC(=O)C[C@H](O)C(C)(C)C(=O)[C@H](C)[C@@H](O)[C@@H](C)CCC1 | inactive
O=c1[nH]c2ccc(Cl)cc2c(N[C@@H]2CN3CCC2CC3)c1-c1nc2ccccc2[nH]1 | 4.58 µM (active)
CC(C)[C@]12O[C@H]1[C@@H]1O[C@@]13[C@@]1(C)CCC4=C(COC4=O)[C@@H]1C[C@@H]1O[C@@]13C2=O | inactive
CC1=C(O)C(=O)C=C2C1=CC=C1[C@@]2(C)CC[C@@]2(C)[C@@H]3C[C@](C)(C(=O)O)CC[C@]3(C)CC[C@]12C | 5.76 µM (active)
C=C(C)[C@@H]1CCC(C)=C[C@H]1c1c(O)cc(CCCCC)cc1O | 25.7 µM (active)
COC(=O)[C@]12CCC(C)(C)C[C@H]1[C@H]1C(=O)C=C3[C@@]4(C)C=C(C#N)C(=O)C(C)(C)[C@@H]4CC[C@@]3(C)[C@]1(C)CC2 | 3.64 µM (active)
O=[N+]([O-])/C=C/c1ccc2c(c1)OCO2 | 11.5 µM (active)
CC(C)[C@]12O[C@H]1[C@@H]1O[C@]13[C@]1(O[C@H]1C[C@H]1C4=C(CC[C@@]13C)C(=O)OC4)[C@@H]2O | inactive
C[C@@H]1O[C@@H](O[C@H]2C[C@@H](O)[C@]3(CO)[C@H]4[C@H](O)C[C@]5(C)[C@@H](C6=CC(=O)OC6)CC[C@]5(O)[C@@H]4CC[C@]3(O)C2)[C@H](O)[C@H](O)[C@H]1O | inactive
COC(=O)[C@@]12OC[C@]34[C@H]([C@@H](O)[C@@H]1O)[C@@]1(C)CC(=O)C(O)=C(C)[C@@H]1C[C@H]3OC(=O)[C@H](OC(=O)/C=C(\C)C(C)C)[C@@H]24 | inactive
CCn1cnc2c(Nc3cccc(Cl)c3)nc(N[C@@H]3CCCC[C@@H]3N)nc21 | 25.7 µM (active)
CC[C@@]1(O)C(=O)OCc2c1cc1n(c2=O)Cc2cc3ccccc3nc2-1 | inactive
CC(=O)OC[C@H]1O[C@@H]([S-])[C@H](OC(C)=O)[C@@H](OC(C)=O)[C@@H]1OC(C)=O.CC[PH+](CC)CC.[Au] | 1.62 µM (active)
COc1cccc2c1C(=O)c1c(O)c3c(c(O)c1C2=O)C[C@@](O)(C(=O)CO)CC3OC1CC(N2CCOC(OC)C2)C(O)C(C)O1 (stereo not given in full) | inactive
C/C(=C\c1csc(C)n1)[C@@H]1C[C@@H]2O[C@]2(C)CCC[C@H](C)[C@H](O)[C@@H](C)C(=O)C(C)(C)[C@@H](O)CC(=O)O1 | inactive
C[C@@H]1O[C@@H](O[C@@H]2C=C3CC[C@@H]4[C@H](CC[C@]5(C)[C@@H](c6ccc(=O)oc6)CC[C@]45O)[C@@]3(C)CC2)[C@H](O)[C@H](O)[C@H]1O | inactive
Cc1sc2c(c1C)C(c1ccc(Cl)cc1)=N[C@@H](CC(=O)OC(C)(C)C)c1nnc(C)n1-2 | inactive
CC(C)(O)/C=C\C(=O)[C@](C)(O)[C@H]1[C@H](O)C[C@]2(C)[C@@H]3CC=C4[C@@H](C=C(O)C(=O)C4(C)C)[C@]3(C)C(=O)C[C@@]12C | 16.2 µM (active)
